Results taken from PubChem BioAssay (Tox21).
Inconclusive results are not listed. The source made the active and inactive calls. Unless noted, calls follow the shape of the dose curve; as a rule, active = well fitted curve in the direction sought with a large enough effect in the repeat runs; inconclusive = weak or mixed curves; inactive = no such curve, though single readings can be large; an effect the other way counts as inactive or inconclusive.

Assays:
[1] = qHTS assay to identify small molecule antagonists of the retinoid-related orphan receptor gamma (ROR-gamma) signaling pathway - cell viability counter screen (AID 1159520); also: % is scaled to controls: 0 for no effect and ±100 for the full control effect; nearly all actives have a fitted effect of over 50% in size
Procedure, shortened: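 Tet-on ROR gamma CHO cells (1,000/well) were plated 4 hr, given compounds in DMSO for 2 hr at 37 C, then induced with 1 uM final doxycycline for 16 hr. Viability was read as ATP by CellTiter-Glo luminescence after 30 min.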

[2] = target: Nuclear receptor ROR-gamma (Homo sapiens) (UniProt P51449); experiment: qHTS assay to identify small molecule antagonists of the retinoid-related orphan receptor gamma (ROR-gamma) signaling pathway (AID 1159521; also: nearly all actives have a fitted effect of over 50% in size; also: potency is read from the fitted curve at half-maximal effect;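 as to activity change, negative = inhibition: CHO cells with doxycycline inducible ROR-gamma driving an RORE luciferase reporter; top concentration of the series differs between compounds; % is scaled to controls: 0 for no effect and ±100 for the full control effect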)
Procedure, shortened: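 CHO cells expressing RORγ under a TET-on promoter, luciferase under RORE control. Dox 1 uM final, 16 h; compounds added 2 h prior. Luminescence decrease measured.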

[3] = qHTS assay to identify small molecule agonists of the AP-1 signaling pathway - cell viability counter screen (AID 1159525; calls by dose curve; also: nearly all actives have a fitted effect of over 55% in size)
Procedure, shortened: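 Each titration point was normalised to DMSO and tetra n-octyl ammonium bromide controls. The read was Cell Titer Glo luminescence after 30 min at RT, following 5 h compound exposure of ME-180 AP-1-bla cells at 37 °C.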

[4] = qHTS assay to identify small molecule agonists of the AP-1 signaling pathway (AID 1159526; calls by dose curve; also: % is scaled to controls: 0 for no effect and ±100 for the full control effect)
[5] = target: Retinoic acid receptor RXR-alpha (Homo sapiens) (UniProt P19793); experiment: qHTS assay to identify small molecule agonists of the RXR signaling pathway (AID 1159527; calls by dose curve; also: % is scaled to controls: 0 for no effect and ±100 for the full control effect; nearly all actives have a fitted effect of over 35% in size)
Procedure, shortened: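 Beta-lactamase reporter assay, agonist format. Engineered HEK 293T line, charcoal-stripped FBS at 2%, overnight (16 hr) exposure, fluorescence at 460 and 530 nm after 405 nm excitation.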

[6] = qHTS assay to identify small molecule agonists of the RXR signaling pathway - cell viability counter screen (AID 1159529);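 also: HEK 293T cells carrying an RXR-alpha UAS beta-lactamase reporter; series mostly up to about 77 µM; % is scaled to controls: 0 for no effect and ±100 for the full control effect; nearly all actives have a fitted effect of over 50% in size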
Procedure, shortened: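 Same-well viability check after the LiveBLAzer FRET read: CellTiter-Glo added, luminescence measured after 30 min at room temperature. Reporter HEK 293T cells had been treated with compounds for 16 hr following a 5 hr preincubation.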

[7] = qHTS assay to identify small molecule antagonists of the retinoid acid receptor (RAR) signaling pathway - cell viability counter screen (AID 1159551); also: % is scaled to controls: 0 for no effect and ±100 for the full control effect; nearly all actives have a fitted effect of over 35% in size
Procedure, shortened: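 C3RL4 RARE-luciferase line; cpds + retinol 1 uM final, 6 h, 37 C/5% CO2; CellTiter-Glo ATP luminescence, 30 min RT.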

[8] = qHTS assay to identify small molecule antagonists of the retinoic acid receptor (RAR) signaling pathway (AID 1159552; also: % is scaled to controls: 0 for no effect and ±100 for the full control effect; nearly all actives have a fitted effect of over 50% in size)
Procedure, shortened: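 Readout: luciferase luminescence, 30 min post-reagent at RT. Setup: C3RL4 RARE reporter cells, compounds plus retinol 1 uM final, 6 hr incubation at 37 C and 5% CO2.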

Chain of Retinoic acid receptor RXR-alpha (Homo sapiens) (P19793 whole entry, looked up): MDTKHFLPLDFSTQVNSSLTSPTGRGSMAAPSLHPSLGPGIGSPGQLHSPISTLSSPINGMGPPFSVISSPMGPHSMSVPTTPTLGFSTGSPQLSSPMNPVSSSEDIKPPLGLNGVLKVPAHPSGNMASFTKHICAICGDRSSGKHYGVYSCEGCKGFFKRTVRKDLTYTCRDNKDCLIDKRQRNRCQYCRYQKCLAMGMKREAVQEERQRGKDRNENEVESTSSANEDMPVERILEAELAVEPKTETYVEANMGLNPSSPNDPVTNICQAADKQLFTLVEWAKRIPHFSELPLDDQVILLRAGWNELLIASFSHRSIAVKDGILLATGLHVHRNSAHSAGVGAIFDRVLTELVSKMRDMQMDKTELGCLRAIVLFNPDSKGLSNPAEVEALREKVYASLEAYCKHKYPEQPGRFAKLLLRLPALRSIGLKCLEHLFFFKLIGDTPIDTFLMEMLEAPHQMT

Nc1cccnc1N
inactive: Potency [1] | Potency [2] | Potency [3] | Potency [4] | Potency [5] | Potency [6] | Potency [7] | Potency [8]

CSc1ccc(O)cc1C
inactive: Potency [1]
active: Potency [2] 43.3 µM

Nc1cc([N+](=O)[O-])ccc1Cl
inactive: Potency [1] | Potency [2] | Potency [3] | Potency [4] | Potency [5] | Potency [6] | Potency [7]

C=CC(C)(C)O
inactive: Potency [1] | Potency [2] | Potency [3] | Potency [4] | Potency [5] | Potency [6] | Potency [7]

Cc1cccc(C)c1C
inactive: Potency [1] | Potency [2] | Potency [3] | Potency [4] | Potency [5] | Potency [6] | Potency [7]

Clc1ccc2c(Cl)ccnc2c1
inactive: Potency [1] | Potency [2] | Potency [3] | Potency [4] | Potency [5] | Potency [6] | Potency [7] | Potency [8]

CCOc1nc(F)cc2nc(S(=O)(=O)Nc3c(Cl)cccc3C(=O)OC)nn12
inactive: Potency [1] | Potency [2] | Potency [3] | Potency [4] | Potency [5] | Potency [6] | Potency [7] | Potency [8]

O=C1OCc2ccccc21
inactive: Potency [1] | Potency [2] | Potency [3] | Potency [4] | Potency [5] | Potency [6] | Potency [7]

CCN(CCC#N)c1ccc(N=Nc2ccc([N+](=O)[O-])cc2)cc1
inactive: Potency [1] | Potency [2] | Potency [3] | Potency [4] | Potency [5] | Potency [6] | Potency [8]

C=Cc1ccncc1
inactive: Potency [1] | Potency [2] | Potency [3] | Potency [4] | Potency [5] | Potency [6] | Potency [7] | Potency [8]

Cn1ccnc1
inactive: Potency [1] | Potency [2] | Potency [3] | Potency [4] | Potency [5] | Potency [6] | Potency [7]

CC(=O)CC(N)=O
inactive: Potency [1] | Potency [2] | Potency [3] | Potency [4] | Potency [5] | Potency [6] | Potency [7] | Potency [8]

O=C(O)CN(CCCN(CC(=O)O)CC(=O)O)CC(=O)O
inactive: activity, negative = cytotoxicity [1] 3.4% [at 19 µM] | activity change, negative = inhibition [2] -18.7% [at 19 µM] | viability change, negative = cytotoxic [3] -3.53% [at 15.8 µM] | activation [4] 3.51% [at 15.8 µM] | activation [5] 0.262% [at 15.8 µM] | activity change, negative = cytotoxicity [6] -1.37% [at 15.8 µM] | activity change, negative = cytotoxicity [7] 0.537% [at 19 µM]

Nc1cc([N+](=O)[O-])cc(Cl)c1O
inactive: Potency [1] | Potency [2] | Potency [3] | Potency [4] | Potency [5] | Potency [6] | Potency [7] | Potency [8]
